# Experimental data: PubChem BioAssay
# Several values for one entry are separate records, joined by “and”; a condition that tells them apart may be missing. Equal entries are not always repeated. Records with an inconclusive call do not appear. Activity calls are given as the source filed them. Unless noted, the limit is not given here; nearly all actives have AC50 up to about 26 µM.
# Columns and labels:
# [1] = biological target: ATP-dependent translocase ABCB1 (Homo sapiens) (UniProt P08183); assay: MDR1 (ABCB1) efflux transporter inhibition, cell-based (AID 377; in the data active = fluorescence slope change above about 50%); conditions: MDR1-expressing cells, fluorescent substrate accumulation slope; stronger effect = higher value; concentration not given here
# ATP-dependent translocase ABCB1 (Homo sapiens), sequence (P08183 whole entry, looked up): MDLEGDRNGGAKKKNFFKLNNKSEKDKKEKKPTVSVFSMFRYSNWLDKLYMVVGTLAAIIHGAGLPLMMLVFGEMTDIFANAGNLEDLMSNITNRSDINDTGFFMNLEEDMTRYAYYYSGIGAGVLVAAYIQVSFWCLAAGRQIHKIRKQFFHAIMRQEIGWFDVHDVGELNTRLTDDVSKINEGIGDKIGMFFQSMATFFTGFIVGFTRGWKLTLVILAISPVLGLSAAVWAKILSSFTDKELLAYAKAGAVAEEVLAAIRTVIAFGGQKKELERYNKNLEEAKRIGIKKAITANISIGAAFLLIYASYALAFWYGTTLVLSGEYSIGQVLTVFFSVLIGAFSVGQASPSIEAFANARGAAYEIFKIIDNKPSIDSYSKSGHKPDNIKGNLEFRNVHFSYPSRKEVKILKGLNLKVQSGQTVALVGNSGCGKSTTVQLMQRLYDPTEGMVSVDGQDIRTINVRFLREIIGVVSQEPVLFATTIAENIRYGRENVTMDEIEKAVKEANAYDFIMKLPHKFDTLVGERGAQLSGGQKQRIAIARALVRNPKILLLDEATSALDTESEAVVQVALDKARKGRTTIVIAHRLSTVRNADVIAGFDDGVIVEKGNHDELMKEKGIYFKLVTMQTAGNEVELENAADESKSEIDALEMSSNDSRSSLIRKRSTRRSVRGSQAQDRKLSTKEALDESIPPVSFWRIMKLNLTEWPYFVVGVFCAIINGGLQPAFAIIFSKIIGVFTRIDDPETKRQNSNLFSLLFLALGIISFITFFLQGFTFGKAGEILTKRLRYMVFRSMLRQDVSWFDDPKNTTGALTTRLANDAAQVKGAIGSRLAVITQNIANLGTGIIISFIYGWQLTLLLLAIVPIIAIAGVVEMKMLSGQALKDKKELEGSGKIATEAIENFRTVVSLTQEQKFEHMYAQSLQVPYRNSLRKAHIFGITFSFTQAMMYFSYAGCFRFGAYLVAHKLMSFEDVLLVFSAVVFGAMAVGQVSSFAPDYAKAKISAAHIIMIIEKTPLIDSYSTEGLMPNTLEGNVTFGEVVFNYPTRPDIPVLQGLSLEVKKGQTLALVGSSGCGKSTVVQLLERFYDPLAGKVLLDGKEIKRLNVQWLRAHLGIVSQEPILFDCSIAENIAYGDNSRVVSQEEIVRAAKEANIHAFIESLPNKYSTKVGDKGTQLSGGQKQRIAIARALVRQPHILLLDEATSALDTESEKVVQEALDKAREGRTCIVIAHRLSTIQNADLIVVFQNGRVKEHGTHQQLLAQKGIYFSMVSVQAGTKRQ
# [2] = reducers of polyQ inclusions in PC12 cells, cell-based, NGF-treated PC12, GFPQ80 (AID 1614); conditions: PC12 NGF-treated GFP-polyQ80 inclusion reduction;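 also: lower means fewer inclusions and 0 means no inclusions at all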
# [3] = growth inhibition of DIPG glioma cells, dose response, cell-based, SU-DIPG-XVII, MIPE5.0, CellTiter-Glo, qHTS (AID 1347060); conditions: SU-DIPG-XVII viability, CellTiter-Glo ATP luminescence
# [4] = growth inhibition of DIPG glioma cells, dose response, cell-based, SU-DIPG-IV, MIPE4.0, CellTiter-Glo, qHTS (AID 1347063; cut-off not given, nearly all actives have AC50 up to about 30 µM;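 also: compound exposure lasted 48 hours before the viability readout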); conditions: SU-DIPG-IV viability, CellTiter-Glo ATP luminescence
# [5] = growth inhibition of DIPG glioma cells, dose response, cell-based, SU-DIPG-XIII, MIPE5.0, CellTiter-Glo, qHTS (AID 1347064; cut-off not given, nearly all actives have AC50 up to about 23 µM); conditions: SU-DIPG-XIII viability, CellTiter-Glo ATP luminescence
# [6] = viability loss in pontine glioma line – cell-based, SU-DIPG-XXV, MIPE5.0, CellTiter-Glo, qHTS, dose response (AID 1347065); conditions: CellTiter-Glo ATP luminescence;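 also: cells exposed to compound for 48 hours before ATP readout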
# [7] = SU-DIPG-VI glioma cell viability, MIPE4.0 library, CellTiter-Glo luminescence, qHTS (AID 1347066; cut-off not given, nearly all actives have AC50 up to about 30 µM;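 also: cells exposed to compound for 48 hours before readout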); conditions: CellTiter-Glo ATP luminescence
# [8] = JHH-DIPG-1 glioma cell viability, MIPE5.0 library, CellTiter-Glo luminescence, qHTS (AID 1347067); conditions: JHH-DIPG-1 glioma viability, CellTiter-Glo ATP luminescence;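 also: cells exposed to compound for 48 hours before readout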
# [9] = SU-DIPG-XXV glioma cell viability, MIPE5.0 library, qHTS (AID 1347068; cut-off not given, nearly all actives have IC50 up to about 30 µM)
# [10] = LFS_MB_P medulloblastoma growth inhibition, cell-based, chromothripsis tumors, cisplatin or BGB combos (AID 1671449; in the data active = inhibition above about 80%;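 also: cells exposed for 96 hours; 0% = vehicle DMSO and 100% = killing by high DMSO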); conditions: LFS_MB_P medulloblastoma cells
# [11] = HDN33 neuroblastoma growth inhibition, cell-based, chromothripsis tumors, cisplatin or BGB combos (AID 1671450; in the data active = inhibition above about 80%;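 also: cells exposed to compound for four days; 0% = vehicle DMSO and 100% = cell killing by high DMSO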); conditions: HDN33 neuroblastoma cells, stronger effect = higher value
# [12] = ICB984 medulloblastoma cell growth inhibition, synergistic combos for chromothripsis tumors, cisplatin or BGB combos (AID 1671451; call rule not given here;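 also: cells exposed for 96 hours before readout; 0% = vehicle DMSO and 100% = killing by high DMSO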); conditions: ICB984 medulloblastoma cells, drug combinations, stronger effect = higher value
# [13] = LFS_MB_1R medulloblastoma cell growth inhibition, synergistic combos for chromothripsis tumors, cisplatin or BGB combos (AID 1671452; in the data active = inhibition above about 80%;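 also: cells exposed for 96 hours before readout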); conditions: LFS_MB_1R medulloblastoma cells, stronger effect = higher value
# [14] = HTB85 osteosarcoma cell growth inhibition, synergistic combos for chromothripsis tumors, BGB or cisplatin IC20 combos (AID 1671453; in the data active = inhibition above about 80%;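 also: cells exposed for 96 hours before readout; 0% = vehicle DMSO and 100% = high DMSO killing control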); conditions: HTB85 osteosarcoma cells, drug combinations, stronger effect = higher value
# [15] = MDA-MB-436 breast carcinoma cell growth inhibition, synergistic combos for chromothripsis tumors, BGB or cisplatin combos (AID 1671458; call rule not given here;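 also: cells exposed for 96 hours; 0% = vehicle DMSO and 100% = killing by high DMSO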); conditions: MDA-MB-436 breast carcinoma growth inhibition, drug combinations, stronger effect = higher value
# [16] = growth inhibition of BT084 medulloblastoma cells, cell-based, ICGC_MB145, cisplatin and BGB IC40 combos (AID 1671461; in the data active = inhibition above about 80%;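 also: cells exposed to drugs for 96 hours; 0% = vehicle DMSO and 100% = high DMSO full killing control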); conditions: drug combinations, stronger effect = higher value
# [17] = growth inhibition of RCMB18 medulloblastoma cells, cell-based, cisplatin and BGB IC40 combos (AID 1671462; in the data active = inhibition above about 80%;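 also: cells exposed to compound for four days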); conditions: stronger effect = higher value
# [18] = growth inhibition of CRL1545 osteosarcoma cells, cell-based, cisplatin and BGB IC20 combos (AID 1671464; in the data active = inhibition above about 80%;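 also: cells exposed to compound for 96 hours before readout; 0% = vehicle DMSO and 100% = high DMSO killing control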); conditions: stronger effect = higher value
# [19] = growth inhibition of DIPG glioma cells, dose response, cell-based, SU-DIPG-XIII, MIPE4.0, CellTiter-Glo, qHTS (AID 1347061; cut-off not given, nearly all actives have AC50 up to about 37 µM;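 also: cells exposed to compound for 48 hours before readout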); conditions: SU-DIPG-XIII viability, CellTiter-Glo ATP luminescence
# [20] = inhibitors of Cryptococcus chitosan production, flow cytometry, Cibacron Brilliant Red staining (AID 1347148; call rule not given here;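 also: compound exposure lasted three days at 37 degrees C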); conditions: Cryptococcus neoformans chitosan, stronger effect = lower value; at 10 µM unless noted
# [21] = measured here: combination with BGB IC40, at 0.05 µM
# [22] = measured here: with BGB IC20 combination, at 0.5 µM
# [23] = measured here: with cisplatin IC20 combination, at 0.5 µM
# [24] = measured here: combination with cisplatin, at 0.5 µM
smiles,measurement,setting,value
CNCCC(Oc1ccc(C(F)(F)F)cc1)c1ccccc1 (stereo not given),fluorescence slope change,[1],110% (active)
COC(=O)[C@H](c1ccccc1Cl)N1CCc2sccc2C1,inclusion score,[2],2
same,outcome,[3],inactive
same,outcome,[4],inactive
same,outcome,[5],inactive
same,outcome,[6],inactive
same,outcome,[7],inactive
same,outcome,[8],inactive
same,outcome,[9],inactive
CN(C)c1nc(N(C)C)nc(N(C)C)n1,inclusion score,[2],2
same,outcome,[3],inactive
same,outcome,[4],inactive
same,outcome,[5],inactive
same,outcome,[6],inactive
same,outcome,[8],inactive
same,outcome,[9],inactive
same,inhibition,"[10]; at 0.5 µM, stronger effect = higher value",-34.2% (inactive) and -27.6% (inactive)
same,inhibition,"[10]; measured here: combination with BGB IC20, at 0.005 µM",-17.9% and -27.7%
same,inhibition,"[10]; measured here: combination with BGB IC40, at 0.005 µM",-17.9% and -14.9%
same,inhibition,[10]; [21],-9.42% and -37.8%
same,inhibition,"[10]; measured here: combination with cisplatin, at 0.5 µM, stronger effect = higher value",-34.2% and -25.4%
same,inhibition,"[10]; measured here: combination with cisplatin, at 5 µM, stronger effect = higher value",-44.4% and -48.3%
same,inhibition,"[11]; BGB combo, at 5 µM",-7.22% and 3.98%
same,inhibition,[11]; at 0.5 µM,2.99% (inactive) and -25.1% (inactive)
same,inhibition,"[11]; cisplatin combo, at 5 µM",-6.3% and -2.36%
same,inhibition,[11]; [22],12.7% and -32.8%
same,inhibition,[11]; [23],1.13% and -2.01%
same,inhibition,"[11]; single agent, at 5 µM",-11% and -2.53%
same,inhibition,"[12]; BGB IC20 combo, at 0.005 µM",-31.6% and 0.139%
same,inhibition,"[12]; BGB IC40 combo, at 0.005 µM",-11.1% and -14.4%
same,inhibition,"[12]; BGB IC40 combo, at 0.05 µM",-16% and -10.6%
same,inhibition,[12]; at 0.5 µM,-16.4% (inactive) and -22.8% (inactive)
same,inhibition,"[12]; cisplatin combo, at 0.05 µM",-16% and -14.5%
same,inhibition,"[12]; cisplatin combo, at 0.5 µM",-23.9% and -10.7%
same,inhibition,"[12]; cisplatin combo, at 5 µM",-16.8% and 0.591%
same,inhibition,"[12]; measured here: 5 uM single agent, at 5 µM",-7.32% and -28.4%
same,inhibition,[13]; at 0.5 µM,-12.2% (inactive) and -12.7% (inactive)
same,inhibition,[13]; [21],-30.7% and -16.9%
same,inhibition,[13]; [24],-26.8% and 10.6%
same,inhibition,"[13]; measured here: combination with cisplatin, at 5 µM",4.67% and 9.66%
same,inhibition,[14]; at 0.5 µM,-13.6% (inactive) and -3.84% (inactive)
same,inhibition,"[14]; measured here: with BGB IC20, at 0.5 µM",-29.4% and -7.2%
same,inhibition,"[14]; measured here: with BGB IC20, at 5 µM",-7.32% and 14%
same,inhibition,"[14]; measured here: with cisplatin IC20, at 0.5 µM",-12.3% and -1.06%
same,inhibition,"[14]; measured here: with cisplatin IC20, at 5 µM",6.76% and 3.22%
same,inhibition,"[14]; single agent, at 5 µM",-2.06% and 11.5%
same,inhibition,[15]; at 0.5 µM,-22.6% (inactive) and -14.7% (inactive)
same,inhibition,"[15]; measured here: BGB combination, at 0.5 µM",-20.2% and -14.3%
same,inhibition,"[15]; measured here: BGB combination, at 5 µM",-29.4% and -4.55%
same,inhibition,"[15]; measured here: cisplatin combination, at 0.5 µM",-45.1% and -27.9%
same,inhibition,"[15]; measured here: cisplatin combination, at 5 µM",-26.8% and -16.1%
same,inhibition,[16]; at 0.5 µM,-16.2% (inactive) and -0.543% (inactive)
same,inhibition,"[16]; cisplatin combination, at 0.5 µM",-6.73% and -17%
same,inhibition,"[16]; cisplatin combination, at 5 µM",-56% and -11.7%
same,inhibition,"[16]; measured here: BGB IC40 combination 0.05 uM, at 0.05 µM",-15.3% and -38.9%
same,inhibition,"[16]; single agent, at 5 µM",-26.9% and -18.4%
same,inhibition,[17]; at 0.5 µM,-17.5% (inactive) and -22.8% (inactive)
same,inhibition,"[17]; cisplatin combo, at 5 µM",8.02% and 8.44%
same,inhibition,"[17]; measured here: BGB IC40 combination, at 0.05 µM",-20.9% and -5.23%
same,inhibition,[17]; [24],-20.5% and -16.6%
same,inhibition,"[17]; single agent, at 5 µM",-16.6% and -17.8%
same,inhibition,[18]; at 0.5 µM,-6.92% (inactive) and -37.6% (inactive)
same,inhibition,[18]; [22],-15.7% and -14.1%
same,inhibition,[18]; [23],-2.53% and -51.8%
same,inhibition,"[18]; single agent, at 0.05 µM",-4.42% and -41.6%
same,inhibition,"[18]; single agent, at 5 µM",18.4% and -24.6%
C[C@H]1COc2c(N3CCN(C)CC3)c(F)cc3c(=O)c(C(=O)O)cn1c23,outcome,[3],inactive
same,outcome,[19],inactive
same,outcome,[4],inactive
same,outcome,[5],inactive
same,outcome,[6],inactive
same,outcome,[7],inactive
same,outcome,[8],inactive
same,outcome,[9],inactive
CC1=C(/C=C/C(C)=C/C=C/C(C)=C\C(=O)O)C(C)(C)CCC1,fluorescence slope change,[1],188% (active)
same,outcome,[5],inactive
same,AC50,[6],6.61 µM (active)
same,outcome,[7],inactive
same,outcome,[8],inactive
same,outcome,[9],inactive
same,fold fluorescence,[20],5.81 (inactive)
CC[C@H]1OC(=O)[C@H](C)[C@@H](O[C@H]2C[C@@](C)(OC)[C@@H](O)[C@H](C)O2)[C@H](C)[C@@H](O[C@@H]2O[C@H](C)C[C@H](N(C)C)[C@H]2O)[C@](C)(OC)C[C@@H](C)C(=O)[C@H](C)[C@@H](O)[C@]1(C)O,outcome,[4],inactive
same,outcome,[7],inactive
CS(=O)(=O)c1ccc(C2=C(c3ccccc3)C(=O)OC2)cc1,outcome,[3],inactive
same,outcome,[19],inactive
same,outcome,[4],inactive
same,outcome,[5],inactive
same,outcome,[6],inactive
same,outcome,[7],inactive
same,outcome,[8],inactive
same,outcome,[9],inactive
Nc1ncnc2c1ncn2[C@@H]1O[C@H](CO)[C@@H](O)[C@@H]1O,inclusion score,[2],1.5
same,outcome,[3],inactive
same,outcome,[5],inactive
same,outcome,[6],inactive
same,outcome,[8],inactive
same,outcome,[9],inactive
COc1ccc(/C=C/C(=O)Nc2ccccc2C(=O)O)cc1OC,outcome,[3],inactive
same,outcome,[19],inactive
same,outcome,[4],inactive
same,outcome,[5],inactive
same,outcome,[6],inactive
same,outcome,[8],inactive
same,outcome,[9],inactive
CC(C)NCC(O)COc1cccc2ccccc12 (stereo not given),inclusion score,[2],2
